This is a sample that favours compounds with a hit; in the whole collection about 3.8% have one here.
PrPC surface inh: cell surface PrPC inhibition, primary TR-FRET screen | inhibition, % at 13.8 µM | actives 0.43% (n = 370,000) | AID 720596 | TR-FRET read-out; in the data active = inhibition above about 24%; note: 0% = median of the test wells and 100% = reference compound wells
Yp Topo-I inh: Y. pestis Topo-I inhibition via cleavage products; Y. pestis Topo-I cleavage product accumulation, plate reader; activity, % at 10 µM; actives 0.064% (n = 360,000); AID 504884; in the data active = activity above about 50%, passing the limit was not always enough
GDH-TPI counter: counter-screen for M. tuberculosis FBA inhibitors: GDH-TPI coupled enzymes. GDH-TPI coupled enzyme counterscreen, NADH absorbance. AID 588335. inhibition, % at 4.8 µM. actives 1.2% (n = 360,000); in the data active = inhibition above about 30%;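 note: 0% = DMSO wells and 100% = wells lacking the enzyme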
PrP UTR inh: inhibition of PrP 5' UTR reporter expression | inhibition, % (test concentration not listed) | actives 0.35% (n = 340,000) | AID 488862 | cell-based PrP 5' UTR mRNA reporter, plate reader; in the data active = inhibition above about 52%; note: 0 = median of the neutral control wells
Mtb FBA inh: inhibitors of M. tuberculosis fructose-bisphosphate aldolase | P9WQA3 | purified M. tuberculosis FBA, fluorescence read-out | inhibition, % at 1 µM | actives 2.3% (n = 360,000) | AID 588726; in the data active = inhibition above about 27%;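 note: 0% = vehicle and 100% = reference inhibitor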
Target sequence (P9WQA3 whole entry, looked up): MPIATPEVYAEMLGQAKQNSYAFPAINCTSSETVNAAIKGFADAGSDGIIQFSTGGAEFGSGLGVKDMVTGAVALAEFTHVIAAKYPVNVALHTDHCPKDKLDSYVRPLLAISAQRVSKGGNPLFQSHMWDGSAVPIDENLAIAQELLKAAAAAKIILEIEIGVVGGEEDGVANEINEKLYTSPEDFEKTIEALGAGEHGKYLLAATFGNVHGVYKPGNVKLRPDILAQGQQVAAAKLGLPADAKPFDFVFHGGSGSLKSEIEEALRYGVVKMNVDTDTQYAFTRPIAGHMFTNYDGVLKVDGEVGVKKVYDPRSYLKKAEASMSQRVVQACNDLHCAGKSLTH
Mtb hypoxia inh: inhibitors of hypoxia-regulated fluorescent reporter in Mycobacterium tuberculosis; M. tuberculosis hypoxia-regulated fluorescent reporter, fluorescence; fluorescence inhibition, % (no concentration beside the values); actives 0.1% (n = 300,000); in the data active = fluorescence inhibition mostly above about 23%, no sharp cut-off; inactive = mostly below about 17%
PrPC confirm: cell surface PrPC inhibition, TR-FRET confirmation | shares compounds with PrPC surface inh | cell surface PrPC level | inhibition, % at 13.8 µM | actives 65% (n = 1,500); in the data active = inhibition above about 25%
LD9 cytotox: counter-screen for PrPc inhibitors: cytotoxicity in LD9 cells; luminescence viability; inhibition, % at 13.8 µM; shares compounds with PrPC surface inh; actives 29% (n = 1,500); in the data active = inhibition above about 9.5%
An asterisk follows results filed as active; . = not tested or not shown.

SMILES | PrPC surface inh | Yp Topo-I inh | GDH-TPI counter | PrP UTR inh | Mtb FBA inh | Mtb hypoxia inh | PrPC confirm | LD9 cytotox
O=C1OCCC1Sc1ncnc2sccc12 (stereo unspecified) | 31* | 0 | 3 | -17 | 0 | . | 32* | 3
O=C(COC(=O)c1ccc(F)cc1)NCCc1ccc(F)cc1 | 7 | 2 | -1 | 8 | 0 | -3 | . | .
O=C(Nc1nc2ccccc2s1)c1cc2c(s1)-c1ccccc1OC2 | 1 | -10 | 2 | -60 | 6 | . | . | .
CC(=O)c1sc(NC(=O)Cc2c(F)cccc2Cl)nc1C | 41* | -8 | 6 | -17 | 2 | -2 | 44* | -9
Cc1cc(NCCCn2ccnc2)n2nc(C)c(-c3ccc(Cl)cc3)c2n1 | 44* | 20 | 6 | . | 11 | 9 | 2 | 9.7*
O=C(COC(=O)c1ccccc1Cl)NCc1cccs1 | 4 | -3 | -8 | . | 3 | . | . | .
CCCCC[n+]1ccn(-c2nc3ccccc3nc2[N-]S(=O)(=O)c2ccccc2)c1 | -12 | -6 | 7 | -11 | 20 | 3 | . | .
c1ccc(-c2nn(-c3ccccc3)[n+](-c3ccccc3)n2)cc1 | -11 | 0 | 0 | -34 | -3 | . | . | .
Cc1ccc(C(=O)Nc2nc(-c3ccccn3)cs2)cc1S(=O)(=O)N1CCOCC1 | 25* | -2 | 17 | 39 | 0 | 4 | 23 | 3
CC(=O)NC(=S)Nc1ccc(-c2nc3ccc(C)cc3s2)cc1 | 7 | 5 | 5 | -65 | 6 | . | . | .
CC1CC(N(C(=O)c2ccc(Cl)cc2)c2ccccc2)c2ccccc2N1C(=O)c1ccco1 (stereo unspecified) | 25* | 25 | 0 | -27 | -1 | . | 13 | -3
CCOC(=O)C1CCN(C(=O)C(=O)c2cn(CC(=O)N3CCCCCC3)c3ccccc23)CC1 | 26* | 19 | 11 | 5 | 0 | -7 | 22 | -10
C/C(=N\NC(=O)c1nc2ccccn2c1C)c1ccco1 | -6 | -3 | 24 | -59 | -3 | . | . | .
O=c1[nH]c(Cc2ccccn2)nc2scc(-c3ccccc3Cl)c12 | 26* | 0 | 6 | -12 | -1 | 6 | 11 | -4
FC(F)(F)c1ccc2nc(CNc3nc(N4CCOCC4)nc4c3ncn4-c3ccsc3)[nH]c2c1 | 41* | . | . | . | . | . | 37* | 17*
CC(C)OC(=O)CC(=O)CSc1nc2c(c(-c3cccs3)c1C#N)CCC2 | -1 | 27 | 3 | -28 | 5 | 2 | . | .
O=C(NN=Cc1cccnc1)c1ccc(NC(=O)c2ccc(Cl)cc2)cc1 | . | . | . | . | . | 4 | . | .
O=C(CSc1ncnc2ccccc12)NCc1ccco1 | 76* | -1 | 4 | -1 | 0 | 8 | 77* | -1
COc1cccc(NC2c3ccccc3C(=O)N2Cc2ccccc2Cl)c1 (stereo unspecified) | 29* | 16 | 1 | -5 | -7 | 1 | 7 | -4
Cc1cc2nn(-c3ccccc3)nc2cc1NC(=O)c1cccs1 | -6 | 7 | 28 | -82 | -3 | -1 | . | .
Cc1[nH]c2ccccc2c1/C=N/Nc1nc2ccccc2[nH]1 | 30* | -24 | 23 | -32 | 1 | . | 6 | 12*
Clc1cccc(CNc2nc(-c3ccccn3)nnc2-c2ccccc2)c1 | 29* | . | . | . | . | . | 37* | 43*
COc1cc(C(=O)Nc2scc(-c3ccc(Br)cc3)c2C(=O)O)cc(OC)c1OC | 56* | -5 | 3 | -19 | 7 | -7 | 60* | -5
O=C(Cc1ccccc1)NNc1ccc2ccccc2c1 | 30* | 3 | 2 | -32 | 3 | . | 13 | 0
CCOC(=O)c1c(-c2ccc(C)s2)csc1N | 70* | -8 | 2 | -1 | 1 | 11 | 54* | -2
CC(C)OC(=O)CSc1nc(Cc2ccccc2)nc2ccccc12 | 60* | 4 | 0 | -19 | 0 | 8 | 87* | 3
NS(=O)(=O)c1ccc(NC(=O)CSc2ccc3ccccc3n2)cc1 | 36* | 14 | 18 | 0 | -1 | 9 | 43* | -1

Bioassay records deposited in PubChem by several laboratories.
